Compounds with a hit are over-represented: about 21% of the library has one in this group of screens.
HCV inhibitor – HCV inhibition. Huh7.5.1 HCVcc-Cre infection, luciferase reporter, 44 h. Potency, µM (titrated, usually from 41.8 µM), without a hit: at the highest dose activity change, negative = inhibition, hits mostly inhibitors. 340,000 tested, 3.4% active. AID 651820; also: potency is read from the fitted curve at half-maximal effect; % is scaled to controls: 0 for no effect and ±100 for the full control effect
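Cells (1,000/well) were plated 4 h before compound, then infected with HCVcc-Cre virus (~0.5 moi). After 44 h further culture, infection was read as luciferase luminescence following a 15 min substrate incubation at room temperature.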
AMA1-RON2 inh – AMA1-RON2 (P. falciparum) interaction inhibition. AlphaScreen AMA1-biotinylated RON2 peptide binding. Potency, µM (highest dose often 58.2 µM), inactives show at the top dose activity change, negative = inhibition, hits mostly inhibitors. 360,000 tested, 0.2% active. AID 720542;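 also: potency is read from the fitted curve at half-maximal effect; 0% = vehicle wells and -100% = peptide control; nearly all actives have a fitted effect of over 45% in size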
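AMA1 (3D7) with his tag at 25 nM final met compounds first, then biotinylated RON2 peptide at 25 nM; detection used donor plus acceptor beads, 10 µg/mL apiece, read by AlphaScreen after 30 min at room temperature.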
Cycloheximide cs – counter-screen hit for Shiga toxin inhibitors, cycloheximide; cell reporter, cycloheximide protein synthesis inhibition counterscreen; max response, %; 300,000 tested, 12% active; in the data active = max response mostly above about 13%, no sharp cut-off; inactive = mostly below about 14%; also: read at 38.3 µM for the half of the compounds with a filed dose; 0% is about no effect
Pf growth 48h – P. falciparum growth inhibition at 48 hours (one generation); Potency, µM (doses to about 28.7 µM), for inactives: at the top dose activity change, negative = inhibition, most hits filed as inhibitors; P. falciparum luciferase growth in erythrocytes, 48 h; 310,000 tested, 5.9% active; AID 504832; also: potency is read from the fitted curve at half-maximal effect; % is scaled to controls: 0 for no effect and ±100 for the full control effect
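Here the parasites carry a stable luciferase gene and grow inside erythrocytes in Albumax-based RPMI medium with compound for one erythrocytic cycle. Activity is scored as loss of luminescent signal.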
Shiga inhibitor – blocks Shiga toxin action in Vero cells; Vero cells, Shiga toxin protein synthesis inhibition reporter; inhibition, % at 38.7 µM; 290,000 tested, 9.2% active; AID 2315; in the data active = inhibition mostly above about 28%, no sharp cut-off; inactive = mostly below about 43%; also: 0% is about no effect
Pf growth 96h – inhibits malaria parasite growth, 96 h | P. falciparum luciferase reporter growth, 96 h | Potency, µM (series often up to 28.7 µM), without a hit: top-dose activity change, negative = inhibition, hits mostly inhibitors | 320,000 tested, 6.9% active | AID 504834; also: potency is read from the fitted curve at half-maximal effect; % is scaled to controls: 0 for no effect and ±100 for the full control effect
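P. falciparum expressing integrated firefly luciferase grown in erythrocytes (2% hematocrit, 0.05% parasitemia final) with compounds for 96 hours at 37 C, 5% CO2. Growth inhibition read as loss of luminescence after adding luciferase detection reagent.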
The depositor's hits bear a star; ! = not confirmed by another sample; [ ] = another dose, or the depositor's remark. Unless noted, calls follow the shape of the dose curve; as a rule, active = well fitted curve in the direction sought with a large enough effect; inconclusive = small, poorly fitted or top-dose-only effect, or another doubt; inactive = no such curve, though single readings can be large; an effect the other way counts as inactive or inconclusive.

`O=C(Nc1ccc2c(c1)OCCO2)c1coc2ccccc2c1=O` gave HCV inhibitor 13%, AMA1-RON2 inh 3%, Cycloheximide cs 48*, Pf growth 48h 51%, Shiga inhibitor 60* and Pf growth 96h inactive.
Screening Cc1ccc(COc2coc(CO)cc2=O)cc1 returned HCV inhibitor 12%, AMA1-RON2 inh -8%, Cycloheximide cs 38*, Pf growth 48h 97%, Shiga inhibitor 37 and Pf growth 96h 73%.
COc1ccc(Cl)cc1C(=O)NC1=NCCS1 was read as HCV inhibitor inconclusive, AMA1-RON2 inh 5%, Cycloheximide cs 16*, Pf growth 48h 36%, Shiga inhibitor 23 and Pf growth 96h 0%.
For Cc1cccc(C)c1-n1nnnc1C(c1ccnc2ccccc12)N(C)Cc1ccc(Cl)c(Cl)c1 (configuration not stated) the results were AMA1-RON2 inh -4%.
`CCN(CC)CCCNc1oc(-c2ccccc2[N+](=O)[O-])nc1C#N` gave HCV inhibitor 26%, AMA1-RON2 inh 105%, Cycloheximide cs 11, Pf growth 48h inconclusive, Shiga inhibitor 15 and Pf growth 96h 2.6µM*.
CC(C)(C)NC(=O)C(c1ccncc1)N(C(=O)Cn1nnc(-c2ccc(F)cc2)n1)c1cccc(F)c1 (configuration not stated) was read as HCV inhibitor -1%, AMA1-RON2 inh 13%, Cycloheximide cs 29*, Pf growth 48h inconclusive, Shiga inhibitor 56 and Pf growth 96h 0%.
Cc1ccc(C(=O)NNC(=O)C(NC(=O)c2cccc(C)c2)C(C)C)cc1 (configuration not stated) was read as HCV inhibitor 9%, AMA1-RON2 inh 67%, Pf growth 48h inconclusive and Pf growth 96h -27%.
Screening CCOC(=O)Nc1ccc2c(c1)N(C(=O)CCN1CCOCC1)c1ccccc1S2 returned HCV inhibitor inconclusive, AMA1-RON2 inh -5%, Cycloheximide cs -3, Pf growth 48h 15µM*!, Shiga inhibitor 1 and Pf growth 96h inconclusive.
Screening COc1ccc(C(=O)CN2CCCCC2)cc1 returned HCV inhibitor 9%, AMA1-RON2 inh 11%, Cycloheximide cs 28, Pf growth 48h 37%, Shiga inhibitor 32 and Pf growth 96h 17%.
For CCC1(C)Cc2nc(Cl)c(C#N)cc2CO1 (configuration not stated) the results were HCV inhibitor 4%, AMA1-RON2 inh -4%, Cycloheximide cs 1, Pf growth 48h 1%, Shiga inhibitor 17 and Pf growth 96h 16%.
O=C(CSc1nnnn1-c1ccccc1Cl)Nc1ccc2c(c1)OCCO2 was read as HCV inhibitor -18%, AMA1-RON2 inh -7%, Cycloheximide cs 46*, Pf growth 48h 94%, Shiga inhibitor 84* and Pf growth 96h 10%.
`CCNC(=O)C1CCCN(C(=O)c2cccc(Cl)c2)CC1` (configuration not stated) gave AMA1-RON2 inh -4%.
N#CC1(c2ccccc2)CCC(=NO)CC1 (configuration not stated) was read as HCV inhibitor 19%, AMA1-RON2 inh -7%, Cycloheximide cs 4, Shiga inhibitor 25 and Pf growth 96h 1.9µM*.
Cc1ccc(OCC(=O)NNC(=S)NC(=O)C2CCCCC2)c(C)c1 was read as HCV inhibitor inconclusive, AMA1-RON2 inh 105%, Cycloheximide cs -2, Pf growth 48h 1%, Shiga inhibitor -8 and Pf growth 96h inconclusive.
Screening Cc1nc2cc(NCc3ccccc3O)ccc2n1Cc1ccccc1 returned HCV inhibitor inconclusive, AMA1-RON2 inh 3%, Cycloheximide cs 69*, Pf growth 48h inconclusive, Shiga inhibitor 92* and Pf growth 96h inconclusive.
For O=C(O)c1ccc(CNC(=O)c2ccc3c(c2)OCCO3)cc1 the results were HCV inhibitor -1%, AMA1-RON2 inh -9%, Cycloheximide cs -3, Pf growth 48h 19%, Shiga inhibitor -4 and Pf growth 96h inconclusive.
Screening CC(C)(C)NC(=O)CSc1nnc(NC(=O)c2ccccc2Cl)s1 returned HCV inhibitor 14%, AMA1-RON2 inh 5%, Cycloheximide cs 12, Pf growth 48h 18%, Shiga inhibitor 30 and Pf growth 96h -4%.

Screening results (PubChem)
